Measured values published in PubChem BioAssay (NCI).
“And” between values parts separate entries of the source, which are not always exact repeats. Identical values can stand only once. The panel holds about 79,000 compounds, 15% with a hit somewhere; the sample as a whole holds those more often. More than one record can exist for a structure, and the calls need not agree. The source made the active and inactive calls. Cut-off read from the data, not from the text of the source: active = growth inhibition above about 70%; inactive = the rest.

Experiments:
[1] = NCI Yeast Anticancer Drug Screen. Data for the rad50 strain (AID 155);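 note: 0% = growth of vehicle-only cultures of the same strain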; details: S. cerevisiae rad50 strain growth inhibition, stronger effect = higher value
Method in brief: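 DNA repair mutant yeast, compound exposure, growth read-out; inhibition is taken relative to vehicle.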

[2] = NCI Yeast Anticancer Drug Screen. Data for the mec2-1 strain (AID 157); details: S. cerevisiae mec2-1 strain, stronger effect = higher value
Method in brief: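 Using mec2-1 yeast: add compound, measure growth, express inhibition versus vehicle-treated cultures.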

[3] = NCI Yeast Anticancer Drug Screen. Data for the sgs1 mgt1 strain (AID 161);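 note: 0% = growth of cultures given vehicle only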; details: S. cerevisiae sgs1 mgt1 strain, stronger effect = higher value
Method in brief: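 Yeast cells carrying a defined DNA-repair defect were exposed to test compounds. Growth inhibition was measured relative to vehicle-treated controls.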

[4] = NCI Yeast Anticancer Drug Screen. Data for the cln2 rad14 strain (AID 165);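 note: 0% = growth equal to vehicle treated cultures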; details: S. cerevisiae cln2 rad14 strain, stronger effect = higher value
Method in brief: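 Yeast strain cln2 rad14, bearing defects in cell cycle control and DNA repair, serves as the test system; values reflect growth inhibition compared with vehicle.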

[5] = NCI Yeast Anticancer Drug Screen. Data for the bub3 strain (AID 167); details: S. cerevisiae bub3 mutant strain, stronger effect = higher value
Method in brief: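 In this screen, a yeast mutant lacking normal mitotic checkpoint function is challenged with compound. Relative growth versus vehicle gives the inhibition value.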

[6] = NCI Yeast Anticancer Drug Screen. Data for the mlh1 rad18 strain (AID 175); details: S. cerevisiae mlh1 rad18 strain growth inhibition, stronger effect = higher value
Method in brief: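 Steps: expose repair-defective yeast to compound; measure growth; express inhibition against vehicle-treated controls.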

[7] = at 5.0 µM (retest, dose inferred, filed as 0.5)
[8] = at 50.0 µM (retest, dose inferred, filed as 5.0)

Structure (SMILES): Cc1ccc(C(C)C)c2c1CN(CCN1COc3c(C(C)C)ccc(C)c3C1)CO2
- growth inhibition [1, 7]: -3% (inactive)
- growth inhibition [1, 8]: 2% (inactive)
- growth inhibition ([1]; at 50.0 µM): -3.9% (inactive)
- growth inhibition [2, 7]: 0% (inactive)
- growth inhibition [2, 8]: 3% (inactive)
- growth inhibition ([2]; at 50.0 µM): 6.8% (inactive)
- growth inhibition [3, 7]: -3% (inactive)
- growth inhibition [3, 8]: -1% (inactive)
- growth inhibition ([3]; at 50.0 µM): -13.8% (inactive)
- growth inhibition [4, 7]: -4% (inactive)
- growth inhibition [4, 8]: 1% (inactive)
- growth inhibition ([4]; at 50.0 µM): -11.2% (inactive)
- growth inhibition [5, 7]: -1% (inactive)
- growth inhibition [5, 8]: -2% (inactive)
- growth inhibition ([5]; at 50.0 µM): -2.95% (inactive)
- growth inhibition [6, 7]: -1% (inactive)
- growth inhibition [6, 8]: 4% (inactive)
- growth inhibition ([6]; at 50.0 µM): -8.65% (inactive)

Structure (SMILES): CCc1cc2c(cc1C(C)=O)C(C)(C)CCC2
- growth inhibition [1, 7]: 6% (inactive)
- growth inhibition [1, 8]: 95% (active)
- growth inhibition ([1]; at 50.0 µM): 98.5% (active)
- growth inhibition [2, 7]: 2% (inactive)
- growth inhibition [2, 8]: 97% (active)
- growth inhibition ([2]; at 50.0 µM): 98.7% (active)
- growth inhibition [3, 7]: 14% (inactive)
- growth inhibition [3, 8]: 98% (active)
- growth inhibition ([3]; at 50.0 µM): 98.5% (active)
- growth inhibition [4, 7]: 11% (inactive)
- growth inhibition [4, 8]: 97% (active)
- growth inhibition ([4]; at 50.0 µM): 93% (active)
- growth inhibition [5, 7]: -3% (inactive)
- growth inhibition [5, 8]: 96% (active)
- growth inhibition ([5]; at 50.0 µM): 98.7% (active)
- growth inhibition [6, 7]: 9% (inactive)
- growth inhibition [6, 8]: 98% (active)
- growth inhibition ([6]; at 50.0 µM): 98.7% (active)

Structure (SMILES): O=c1cc[nH]cc1
- growth inhibition [1, 7]: 2% (inactive)
- growth inhibition [1, 8]: 14% (inactive)
- growth inhibition ([1]; at 50.0 µM): 7.55% (inactive) and 26.5% (inactive)
- growth inhibition [2, 7]: -3% (inactive)
- growth inhibition [2, 8]: -7% (inactive)
- growth inhibition ([2]; at 50.0 µM): -8.8% (inactive) and 56.6% (inactive)
- growth inhibition [3, 7]: -5% (inactive)
- growth inhibition [3, 8]: 2% (inactive)
- growth inhibition ([3]; at 50.0 µM): 2.3% (inactive) and 16.9% (inactive)
- growth inhibition [4, 7]: 3% (inactive)
- growth inhibition [4, 8]: 5% (inactive)
- growth inhibition ([4]; at 50.0 µM): 1% (inactive) and 24.7% (inactive)
- growth inhibition [5, 7]: 1% (inactive)
- growth inhibition [5, 8]: -6% (inactive)
- growth inhibition ([5]; at 50.0 µM): 12.3% (inactive) and 23.3% (inactive)
- growth inhibition [6, 7]: 0% (inactive)
- growth inhibition [6, 8]: 6% (inactive)
- growth inhibition ([6]; at 50.0 µM): -7.05% (inactive) and 81.5% (active)

Structure (SMILES): N#CC(=C1C=CC(=NOC(=O)Nc2cccc3ccccc23)C=C1)c1ccccc1
- growth inhibition [1, 7]: 44% (inactive)
- growth inhibition [1, 8]: 99% (active)
- growth inhibition ([1]; at 50.0 µM): 97.8% (active)
- growth inhibition [2, 7]: 35% (inactive)
- growth inhibition [2, 8]: 99% (active)
- growth inhibition ([2]; at 50.0 µM): 97.7% (active)
- growth inhibition [3, 7]: 51% (inactive)
- growth inhibition [3, 8]: 100% (active)
- growth inhibition ([3]; at 50.0 µM): 98.5% (active)
- growth inhibition [4, 7]: 10% (inactive)
- growth inhibition [4, 8]: 99% (active)
- growth inhibition ([4]; at 50.0 µM): 97.7% (active)
- growth inhibition [5, 7]: 62% (inactive)
- growth inhibition [5, 8]: 99% (active)
- growth inhibition ([5]; at 50.0 µM): 98.3% (active)
- growth inhibition [6, 7]: 30% (inactive)
- growth inhibition [6, 8]: 99% (active)
- growth inhibition ([6]; at 50.0 µM): 97.5% (active)

Structure (SMILES): O=C1NC(=O)c2c1cccc2[N+](=O)[O-]
- growth inhibition [1, 7]: -7% (inactive)
- growth inhibition [1, 8]: 31% (inactive) and 12% (inactive)
- growth inhibition ([1]; at 50.0 µM): -4.8% (inactive) and 18.4% (inactive)
- growth inhibition [2, 7]: -20% (inactive) and 2% (inactive)
- growth inhibition [2, 8]: 4% (inactive) and 8% (inactive)
- growth inhibition ([2]; at 50.0 µM): -4% (inactive) and 25% (inactive)
- growth inhibition [3, 7]: -2% (inactive) and 0% (inactive)
- growth inhibition [3, 8]: 0% (inactive) and 8% (inactive)
- growth inhibition ([3]; at 50.0 µM): 9.25% (inactive) and -3.15% (inactive)
- growth inhibition [4, 7]: -5% (inactive) and 0% (inactive)
- growth inhibition [4, 8]: -6% (inactive) and -5% (inactive)
- growth inhibition ([4]; at 50.0 µM): 45.3% (inactive) and 50.4% (inactive)
- growth inhibition [5, 7]: 37% (inactive) and -2% (inactive)
- growth inhibition [5, 8]: -4% (inactive) and 8% (inactive)
- growth inhibition ([5]; at 50.0 µM): -1.4% (inactive) and 20.1% (inactive)
- growth inhibition [6, 7]: -4% (inactive) and -3% (inactive)
- growth inhibition [6, 8]: 3% (inactive) and 13% (inactive)
- growth inhibition ([6]; at 50.0 µM): 8.5% (inactive) and 2.2% (inactive)

Structure (SMILES): C1=C(CN2CCCCC2)COc2ccccc21
- growth inhibition [1, 7]: 9% (inactive)
- growth inhibition [1, 8]: 30% (inactive)
- growth inhibition ([1]; at 50.0 µM): 51.4% (inactive)
- growth inhibition [2, 7]: 1% (inactive)
- growth inhibition [2, 8]: 45% (inactive)
- growth inhibition ([2]; at 50.0 µM): 22.9% (inactive)
- growth inhibition [3, 7]: -7% (inactive)
- growth inhibition [3, 8]: 61% (inactive)
- growth inhibition ([3]; at 50.0 µM): 46.5% (inactive)
- growth inhibition [4, 7]: 0% (inactive)
- growth inhibition [4, 8]: 28% (inactive)
- growth inhibition ([4]; at 50.0 µM): 65% (inactive)
- growth inhibition [5, 7]: 6% (inactive)
- growth inhibition [5, 8]: 44% (inactive)
- growth inhibition ([5]; at 50.0 µM): 59.8% (inactive)
- growth inhibition [6, 7]: 20% (inactive)
- growth inhibition [6, 8]: 54% (inactive)
- growth inhibition ([6]; at 50.0 µM): 76.7% (active)

Structure (SMILES): O=NC1C(Br)C2CC1C1C(Cl)C(Cl)CC21 (stereo unspecified)
- growth inhibition [1, 7]: 6% (inactive)
- growth inhibition [1, 8]: 10% (inactive)
- growth inhibition ([1]; at 50.0 µM): 58.7% (inactive)
- growth inhibition [2, 7]: 12% (inactive)
- growth inhibition [2, 8]: 13% (inactive)
- growth inhibition ([2]; at 50.0 µM): 29.9% (inactive)
- growth inhibition [3, 7]: -5% (inactive)
- growth inhibition [3, 8]: 6% (inactive)
- growth inhibition ([3]; at 50.0 µM): 76.8% (active)
- growth inhibition [4, 7]: -2% (inactive)
- growth inhibition [4, 8]: -7% (inactive)
- growth inhibition ([4]; at 50.0 µM): 44.1% (inactive)
- growth inhibition [5, 7]: 1% (inactive)
- growth inhibition [5, 8]: -6% (inactive)
- growth inhibition ([5]; at 50.0 µM): 10.1% (inactive)
- growth inhibition [6, 7]: 25% (inactive)
- growth inhibition [6, 8]: 66% (inactive)
- growth inhibition ([6]; at 50.0 µM): 49.2% (inactive)
